Results from PubChem BioAssay (NCATS).
Inconclusive results are not listed. The source made the active and inactive calls. The call rests on the fitted dose curve; in most records, active means well fitted cell-killing curve with a large enough effect; inconclusive means small, poorly fitted or top-dose-only effect; inactive means flat fitted curve, though single readings scatter.

Experiment: Cellular viability qHTS for adrenocortical cancer (ACC) cell line NCI-H295R (AID 1963990); further: nearly all actives have a fitted effect of over 60% in size;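 on activity change, negative = viability loss: 0% = DMSO only wells and -100% = full killing with cytotoxic reference compound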
Conditions: CellTiter-Glo ATP luminescence, 48 h; series mostly up to 46.1 µM; activity change, negative = viability loss: at the top concentration
In short: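 CellTiter-Glo ATP luminescence, read 48 h after compound addition, measured viability of NCI-H295R adrenocortical cells grown serum-free with ITS. Final concentrations spanned up to 46 uM. Data normalized to DMSO and doxorubicin, fitted for IC50 and maximal response.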

SMILES	activity change, negative = viability loss	Potency
CCN1CCN(c2cc(-c3ccc(F)cc3)c3c(n2)CCCCCC3)CC1	-4.07% [at 20 µM] (inactive)	
NC[C@@](O)(c1ccc(Cl)cc1)c1ccc(-c2cn[nH]c2)cc1		10 µM (active)
O=c1c(-c2ccc(O)cc2)coc2c([C@@H]3O[C@H](CO)[C@@H](O)[C@H](O)[C@H]3O)c(O)ccc12	3.53% (inactive)	
CC(C)(O)CC[C@@H](O)[C@](C)(O)[C@H]1CC[C@@]2(O)C3=CC(=O)[C@@H]4C[C@@H](O)[C@@H](O)C[C@]4(C)[C@H]3CC[C@]12C	5.56% (inactive)	
Cc1cccc(C)c1NC(=O)c1ccccc1C(=O)O	9.36% (inactive)	
COc1ccccc1C(=O)Nc1cc2c(cc1N1CCCCC1)n(C)c(=O)n2C	-15.8% (inactive)	
CN1CCN(c2ccc3nc(-c4cc(C(C)(C)C)c(OCCCC(=O)NCCCN=[N+]=[N-])c(C(C)(C)C)c4)[nH]c3c2)CC1		3.16 µM (active)
CC(=O)NC(CS)C(=O)O (stereo not given)	-3.44% (inactive)	
C[C@]12CCC(=O)C=C1CC[C@@H]1[C@@H]2C(=O)C[C@@]2(C)[C@H]1CC[C@]2(O)C(=O)CO	-11.2% (inactive)	
CN1C(C)(C)CCCC1(C)C	-6.45% (inactive)	
N#Cc1ccc(COC[C@H]2O[C@@H](n3c(NCc4ccc(Cl)c(Cl)c4)nc4c(N)ncnc43)[C@H](O)[C@@H]2O)cc1	-19.1% (inactive)	
CC(=O)Nc1ccc(OC(=O)c2ccccc2OC(C)=O)cc1	3.64% (inactive)	
O=C(O)CCC(=O)Nc1ccc(S(=O)(=O)Nc2nccs2)cc1	-7.17% (inactive)	
COc1ccccc1OCC(O)CO (stereo not given)	-4.32% (inactive)	
O=C(CCc1ccc(O)cc1)c1c(O)cc(O)cc1O[C@@H]1O[C@H](CO)[C@@H](O)[C@H](O)[C@H]1O	-30.4% (inactive)	
CN(C)c1cc(NC(=O)CNC(C)(C)C)c(O)c2c1C[C@H]1C[C@H]3[C@H](N(C)C)C(=O)C(C(N)=O)=C(O)[C@]3(O)C(=O)C1=C2O	0.462% (inactive)	
CC(C)N(CCCNC(=O)Nc1ccc(C(C)(C)C)cc1)C[C@H]1O[C@@H](n2cc(Br)c3c(N)ncnc32)[C@H](O)[C@@H]1O		25.1 µM (active)
c1ccc(CN(CC2=NCCN2)c2ccccc2)cc1	-0.0998% (inactive)	
CC1(C)OC2=C(C(=O)c3ccccc3C2=O)[C@H](NCc2ccccc2)[C@@H]1O		3.16 µM (active)
NCC1CCN(c2nccc(-c3ccc4ccccc4c3)n2)CC1		10 µM (active)

SMILES	activity change, negative = viability loss	Potency
Brc1c(NC2=NCCN2)ccc2nccnc12	-5.91% (inactive)	
Cc1oc(=O)oc1COC(=O)[C@@H]1N2C(=O)[C@@H](NC(=O)[C@H](N)c3ccccc3)[C@H]2SC1(C)C	-22.4% (inactive)	
CCc1cc(C(N)=O)ccc1-n1nc(C(C)C)c2c(-n3cnc(-c4cnn(C)c4)c3)ccnc21		7.94 µM (active)
Cc1ccc2cc(-c3c(C)ccc(C(=O)c4c(-c5ccccc5)n(C)n(-c5ccccc5)c4=O)c3N)ccc2n1	2.37% (inactive)	
CCN(CC)CC(=O)OCC(=O)[C@@]1(O)CC[C@H]2[C@@H]3CCC4=CC(=O)CC[C@]4(C)[C@H]3[C@@H](O)C[C@@]21C	-26.3% (inactive)	
COc1cc([C@@H]2c3cc4c(cc3[C@@H](O[C@@H]3O[C@@H]5CO[C@@H](c6cccs6)O[C@H]5[C@H](O)[C@H]3O)[C@H]3COC(=O)[C@H]23)OCO4)cc(OC)c1O		7.08 µM (active)
O=C1Nc2nc(-c3c(O)cccc3OCC3CC3)cc([C@@H]3CCCNC3)c2CO1		17.8 µM (active)
COc1ccc(-c2cc(C(O)C3CCCCN3)c3ccccc3n2)cc1 (stereo not given)		11.2 µM (active)
Cc1[nH]c2ccc(F)cc2c1-c1nc2c3cccnc3c3ncccc3c2[nH]1		3.16 µM (active)
COCCOc1cnc2ccn([C@H](C)c3nnc4c(F)cc(-c5cnn(C)c5)cn34)c(=O)c2c1	-7.23% (inactive)	
CCCCNc1ncc2c(-c3ccc(F)cc3)nn(CC3CCC(N)CC3)c2n1 (stereo not given)		7.15 µM (active)
CNCc1ccc(-c2cc(-c3nc(-c4ccc(S(=O)(=O)C(C)C)cc4)cnc3N)on2)cc1		0.316 µM (active)
CCCCOC(=O)CC(CC(=O)OCCCC)(OC(C)=O)C(=O)OCCCC	-27.3% (inactive)	
CCN(CC)CCc1nc(-c2ccccc2)no1	-3.49% (inactive)	
C=C1C[C@H]2C=Nc3cc(OCCCOc4cc5c(cc4OC)C(=O)N4CC(=C)C[C@H]4C=N5)c(OC)cc3C(=O)N2C1		0.1 µM (active)
C(=C\c1ccccc1)/CN1CCN(C(c2ccccc2)c2ccccc2)CC1	-23.3% (inactive)	
CNC(=O)c1cccc2cc(Oc3ccnc4cc(OCC5(N)CC5)c(OC)cc34)ccc12		22.4 µM (active)
O=C(/C=C/c1ccc(Cl)cc1)N1CCC2(CC1)CN(Cc1ccc(Cl)c(Cl)c1)C(=O)O2	-18.7% (inactive)	
CCN1CCC[C@H]1CNC(=O)c1cc(S(N)(=O)=O)ccc1OC	9.62% (inactive)	
NC(=S)N/N=C/c1cccnc1	-23.9% (inactive)	
